Measurements published in PubChem BioAssay (NCI).
About 83,000 compounds went through this panel and 20% of them were active in at least one assay; those are over-represented in the sample as a whole.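 Treatment: one concentration, 48 hours, 96-well format. Scoring: percent growth, with anything below 10 considered active.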 Unmarked numbers belong to inactive results. Active and inactive are the calls of the source.

What follows are compounds tested on HOP-92 NSCLC (assay: NCI-60 one-dose screen, 48 h (100 = growth as untreated, 0 = no growth, -100 = all killed)). Settings: 10 µM unless noted.
Protocol: Growth inhibition of the HOP-92 human Non-Small Cell Lung tumor cell line is measured as a screen for anti-cancer activity. Cells are grown in 96 well plates and exposed to the test compound for 48 hours. Compounds are tested at a single concentration, which is 10^-5 M for most compounds. The reported endpoint is percent growth (GI% or GIPRCNT), where numbers from 0 - 100% represent growth inhibition, and numbers from -100% - 0 represent cell death. For example, a value of 40 represents 60% growth inhibition. A value of 0 means no net growth occurred over the course of the experiment. A value of -40 indicates 40% of cells at the beginning of the experiment died by the end of the experiment. A value of -100 means all cells are dead at the end of the experiment.
NCI-60 Human Tumor Cell Lines Screen was performed using the standard one-dose NCI protocol, which is described in more detail at https://dtp.cancer.gov/discovery_development/nci-60/default.htm.
Compounds with GIPRCNT values below 10 were considered active. Activity score was based on GIPRCNT using the following formula: […]
Score is 0 for GIPRCNT values of 100 or above, 50 for GIPRCNT values of 0, and 100 for GIPRCNT values of -100.
For CCN(CC)CCCC(C)Nc1c2ccc(Cl)cc2nc2cc(OC)c(OC)cc12 (stereo not given), the growth was -9.58% (active).
Work on COc1ccc(-c2c(N)n[nH]c2-c2cc3c(c(OC)c2OC)OCO3)cc1 yielded a growth of 87.2%.
In the case of CCN(CC)CCC(CNc1ccnc2cc(Cl)ccc12)c1ccccc1 (stereo not given), the growth is reported as 21.1%.
With CCCCCCCCCCCCNC(=O)[C@H]1CSC(c2ccsc2)N1 (stereo not given in full) the growth was -10% (active).
C=C[C@@H]1C[C@H](O)Cc2c(C)cc(C)cc2N1 gave a growth of 75.1%.
CC(C)NCCCNC1=C(Cl)C(=O)c2ccccc2C1=O showed a growth of 110%.
In the case of O=c1[nH]c2ccc(Br)cc2c2c1C(c1ccc(Cl)cc1)c1c(ncn3nc(-c4ccco4)nc13)O2 (stereo not given), the growth is reported as 37.7%.
With CC(C)(C)n1cc(-c2ccnc(NCCNS(=O)(=O)c3ccc(F)cc3)c2)c(-c2cccc(O)c2)n1 the growth was 58.3%.
CN(C)c1cccc2c(S(=O)(=O)/N=C(\N)Nc3nc4ccccc4s3)cccc12 gave a growth of 60.2%.
COc1ccc(Nc2[nH]n3c(=O)cc(-c4ccccc4)nc3c2C(=O)Nc2ccc(C)cc2)c(OC)c1 gave a growth of 68.9%.
COc1cccc(CC(C)=C(c2ccc(OCCN(C)C)cc2)c2ccc(OCCN(C)C)cc2)c1 showed a growth of 10.2%.
Compound O=C(Nc1ccc(Cl)c(Cl)c1)NS(=O)(=O)c1cnccc1Oc1ccc(F)cc1 has a growth of 52.7%.
In the case of Cc1c(C(=O)/C=C/c2csc3ccccc23)[n+](=O)c2ccccc2n1[O-], the growth is reported as 43.9%.
Compound COc1cc(/C=C/C(=O)N2CCN(C(=O)/C=C/c3cc(OC)c(OC)c(OC)c3)CC2)cc(OC)c1OC has a growth of 99.7%.
C=C1CCC2C3(C)COC(C)(C)OC3CCC2(C)C1C/C=C1/C(=O)OCC1Oc1ccccc1OC (stereo not given) was tested, and the growth was 116%.
In the case of COC1=C(OC)C(=O)C(CCCCCCCCCC[P+](c2ccccc2)(c2ccccc2)c2ccccc2)=C(C)C1=O, the growth is reported as -47.3% (active).
Cc1ccc2nc(Cl)cc(=O)n2c1 was tested, and the growth was 104%.
COc1cc(-c2nn(-c3cccc(NC(=O)Nc4cc(C(F)(F)F)cc(C(F)(F)F)c4)c3)cc2-c2ccncc2)ccc1Cl was tested, and the growth was -50.2% (active).
COc1ccc2cc(-c3ccc(-c4ccc(C(=N)N)cc4)s3)ccc2c1 gave a growth of 87.2%.
Compound O=C(c1ccccc1)C1OC1c1ccc([N+](=O)[O-])cc1 (stereo not given) has a growth of 61.5%.
c1ccc(-c2cn(-c3ccccc3)c(-c3ccccc3)n2)cc1 showed a growth of 69.4%.
For Cc1ccc(S(=O)(=O)C2=C3C(=C(c4ccccc4)c4ccccc43)CN(S(=O)(=O)c3ccc(C)cc3)C2)cc1, the growth was 3.21% (active).
In the case of COc1cc(/C=C/C(=O)/C=C/c2cc(OC)c3c(c2)OCO3)cc2c1OCO2, the growth is reported as 83.9%.
Compound O=C(NCc1cn(Cc2cccc(Oc3ccccc3)c2)nn1)c1cccnc1Nc1ccc(F)cc1 has a growth of 114%.
For CCN(CC)CCC(CNc1c2ccc(Cl)cc2nc2ccc(OC)cc12)c1ccccc1 (stereo not given), the growth was -1.53% (active).
In the case of NC1=C(/C(N)=N/O)C(c2ccccc2)c2ccc3ccccc3c2O1 (stereo not given), the growth is reported as 29.8%.
In the case of CCCCN(CCCC)c1ccc(C(=N)c2ccc(N(CCCC)CCCC)cc2)cc1, the growth is reported as -83% (active).
Compound CCCCCCCC/C=C/CCCCCCCC1=NC(C)(C)CN1C(C)(C)CO has a growth of 20.3%.
CC(C)CSc1nc(NN)c(C#N)c(-c2ccc(F)cc2)n1 gave a growth of 105%.
Cc1ccc(S(=O)(=O)NCCNc2nccc(-c3c(-c4cccc(N)c4)nc4sccn34)n2)cc1 gave a growth of 94%.
Compound CCCCOc1ccc(/C=C2/SC(N3CCOCC3)=NC2=O)cc1OCC has a growth of 70.7%.
N=C(N)c1ccc(-c2cc(Cl)cc(Cl)c2)cn1 gave a growth of 59.3%.
O=C(Nc1ccc2c(c1)OCCO2)C(=O)c1c[nH]c2ccccc12 was tested, and the growth was 1.01% (active).
For COC(=O)C(Sc1ccc(Cl)cc1)C1SC(=S)N(Cc2ccccc2)C1=O (stereo not given), the growth was 104%.
For CC(C)(C)NCCC(O)c1cc2c(Cl)cc(Cl)cc2c2cc(C(F)(F)F)ccc12 (stereo not given), the growth was -62.1% (active).
With Clc1ccc(-c2nc3ccccc3s2)cc1Cl the growth was 84.1%.
In the case of O=S(=O)(NCCCNc1nccc(-n2ccc3cccnc32)n1)c1ccc(Br)cc1, the growth is reported as 109%.
COc1ccc2c(c1)C(c1cc(OC)c3c(c1)OCO3)C1=C(COC1=O)N2 (stereo not given) showed a growth of 26.9%.
Cn1ccc(=O)c(S(N)(=O)=O)c1 showed a growth of 89.3%.
Fc1ccc(Nc2nc(NCCNc3ccnc4cc(Cl)ccc34)nc(N3CCOCC3)n2)cc1 was tested, and the growth was -5.61% (active).
